# Data published in PubChem BioAssay.
# The source made the active and inactive calls.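 The calls were made as follows: active = inhibition above 20% together with a positive visual image hit; inconclusive = visual image hit but inhibition not above 20%; inactive = no visual image hit.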
# Experiment: inhibitors of TNFa-induced NFkB p65 translocation, primary screen, imaging, HUVEC, MLSMR starter and 10KST1 sets (AID 438);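 also: compound added about 3h40 before a 20 min TNFalpha stimulation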;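 as to inhibition: signal is the nuclear over cytoplasmic p65 intensity ratio per well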
# Conditions: HUVEC TNFa-induced p65 nuclear translocation; cell count: measured here: nuclei count (cytotoxicity indicator), at 2.08 µM; inhibition: at 2 µM, stronger effect = higher value, 0% TNFa-plus-vehicle, 100% no-TNFa wells
SMILES,cell count,inhibition
Cc1cc(C)nc(SCc2nnc(SCC(=O)Nc3ncc(C)s3)n2Cc2ccco2)n1,422,3% (inactive)
COc1cccc(C2C(C(=O)c3cccs3)=C(O)C(=O)N2CCCn2ccnc2)c1OC (stereo not drawn),406,-2% (inactive)
COc1cc(C(=O)N(C)c2nnc(-c3cccnc3)s2)cc(OC)c1OC,646,-5.5% (inactive)
CC(=O)Nc1nnc(SCC(=O)NCC2CCCO2)s1 (stereo not drawn),415,6% (inactive)
O=C(CSc1nc2cc(S(=O)(=O)N3CCOCC3)ccc2o1)NC1CCCc2ccccc21 (stereo not drawn),571,-16.3% (inactive)
O=C(NCCN1CCOCC1)c1ccc(CS(=O)(=O)Cc2ccccc2F)o1,536,-21.6% (inactive)
CCOC(=O)c1c(C)oc2ccc(NS(=O)(=O)c3ccc4c5c(cccc35)C(=O)N4)cc12,429,6.5% (inactive)
COC(=O)CCn1nnc(-c2ccc(C)cc2)n1,390,7.6% (inactive)
O=C(Nc1ccc(NC(=O)C2CC2)cn1)c1ccccc1Cl,745,2.6% (inactive)
COc1ccc(NC(=O)CC2CCCCC2)cc1OC,258,-5.5% (inactive)
CC1(C)CC2CC(C)(CN2S(=O)(=O)c2ccc(N)cc2)C1 (stereo not drawn),613,-9.2% (inactive)
COc1cc(C(=O)NCC(=O)OCC(=O)c2ccc[nH]2)cc(OC)c1OC,383,-23% (inactive)
C=CCSc1nnc(-c2ccc(Cl)cc2Cl)o1,400,0.2% (inactive)
COc1cc(CC(=O)Oc2ccc3c(c2)OCO3)cc(OC)c1OC,469,1.1% (inactive)
